From PubChem BioAssay
This is a sample that favours compounds with a hit; in the whole collection about 2.9% have one here.
MEKK2wt PB1 HTS = raises or lowers MEK5 binding to wildtype human MEKK2 PB1 domain; Q9Y2U5; binding response (% of control), % at 10 µM; bead flow cytometry, Alexa488-MEK5 binding to MEKK2 WT; actives lie on both sides; AID 1531; 290,000 compounds, 1.1% hits; in the data active = binding response below about 67% or above about 130%
MEKK2 mut-MEK5 = signal of MEK5 binding to mutant human MEKK2 PB1 domain; 290,000 compounds, 0.35% hits; percent response, % at 10 µM; bead flow cytometry, Alexa488-MEK5 binding to MEKK2 mutant; in the data active = percent response above about 24%, passing the limit was not always enough
dFosB act = mouse delta FosB homodimer activation; purified delta FosB, TAMRA-CDK5 oligo fluorescence polarization; percent of positive-control signal above neutral wells; activation, % at 25 µM; 340,000 compounds, 0.99% hits;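 active = mean activation above about 17%, with every replicate also reaching it, limit read from the data, passing the limit was not always enough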
Target sequence (P13346 whole entry, looked up): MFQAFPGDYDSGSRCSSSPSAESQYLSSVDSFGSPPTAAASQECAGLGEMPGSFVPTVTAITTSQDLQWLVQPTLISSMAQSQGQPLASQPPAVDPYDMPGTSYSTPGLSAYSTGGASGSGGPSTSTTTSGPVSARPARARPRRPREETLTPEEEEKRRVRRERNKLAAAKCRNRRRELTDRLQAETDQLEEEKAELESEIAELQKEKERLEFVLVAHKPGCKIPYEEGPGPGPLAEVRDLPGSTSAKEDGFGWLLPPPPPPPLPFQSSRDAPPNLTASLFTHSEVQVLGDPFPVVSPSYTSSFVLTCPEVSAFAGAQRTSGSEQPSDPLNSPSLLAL
FID counter = fluorescent intercalator displacement, NS3 helicase counter-screen. AID 1845. DNA fluorescent intercalator displacement, fluorescence. 290,000 compounds, 0.17% hits. inhibition, % at 7.9 µM; in the data active = inhibition above about 37%;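 note: 0% = vehicle and 100% = reference compound; higher means more ethidium bromide displaced from hairpin DNA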
MEKK3 PB1 HTS = MEKK3-MEK5 PB1 interaction, increase or decrease; Q99759; bead-based flow cytometry, Alexa488-MEK5 binding to MEKK3; actives lie on both sides; 0 = blocked by unlabeled MEK5, 100 = vehicle; binding response (% of control), % at 10 µM; 290,000 compounds, 1.4% hits; AID 1529;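 active = binding response more than 3 SD above or below the average of its plate-row segment, actives on both sides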;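 note: Alexa488 bead fluorescence after subtracting the streptavidin-only scavenger bead signal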
MEKK2wt confirm = raises or lowers MEK5 binding to wildtype human MEKK2, retest | binding response (% of control), % at 10 µM | AID 1892 | shares compounds with MEKK3 PB1 HTS | 5,900 compounds, 2.4% hits | bead flow cytometry, Alexa488-MEK5 binding to MEKK2 WT; actives lie on both sides; in the data active = binding response below about 16% or above about 210%; inactive = in between
MEKK2mut-MEK5 = signal of MEK5 binding to mutant human MEKK2, retest | bead flow cytometry, Alexa488-MEK5 binding to MEKK2 mutant | shares compounds with MEKK3 PB1 HTS | percent response, % at 10 µM | 5,900 compounds, 2% hits | AID 1893; in the data active = percent response mostly above about 71%, no sharp cut-off; inactive = mostly below about 38%;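 note: higher means compound restores mutant binding toward wildtype level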
MEKK3 confirm = MEKK3-MEK5 PB1 inhibition, single concentration confirmation. shares compounds with MEKK3 PB1 HTS. bead flow cytometry, Alexa488-MEK5 binding to MEKK3; active compounds read low. binding response (% of control), % at 10 µM. 5,900 compounds, 1.8% hits;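 active = binding response below 72% of control, or above a set upper limit, though filed actives all read lower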;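 note: 100% = DMSO only wells and 0% = binding blocked by excess unlabeled MEK5; lower values mean stronger disruption of MEK5 binding to MEKK3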
* hit, by the source's call; . = no result shown; [ ] = dose if it differs, or a comment.

SMILES | MEKK2wt PB1 HTS | MEKK2 mut-MEK5 | dFosB act | FID counter | MEKK3 PB1 HTS | MEKK2wt confirm | MEKK2mut-MEK5 | MEKK3 confirm
Cc1onc(-c2ccccc2Cl)c1C(=O)NCCN1Cc2ccccc2C1=O | 2.0*[inhibitor] | -21 | 2 | -5 | 1.0*[inhibitor] | 97 | -6 | 98
O=c1[nH]c(SCc2ccccc2[N+](=O)[O-])nc2nc[nH]c12 | 50 | 12 | 6 | -3 | 45*[inhibitor] | 102 | 4 | 106
COc1ccc(N2CCC(CNC(=O)Nc3ccc(Cl)cc3)C2)cc1 (stereo unspecified) | 142 | 7 | 0 | 3 | 141* | 106 | 2 | 100
COc1cc(C(=S)N2CCN(C(c3ccccc3)c3ccccc3)CC2)cc(OC)c1O | 96 | 0 | -2 | -33 | 103 | . | . | .
CCCCCCc1cc2cc(-c3nnc(-c4ccccc4O)o3)c(=O)oc2cc1O | 71*[inhibitor] | 5 | -12 | 0 | 101 | 100 | -1 | 108
Cc1cccc(-n2c(=O)c3c4c(sc3n3c(=S)[nH]nc23)CCC4)c1 | 111 | 0 | -7 | -9 | 131* | 121 | 13 | 107
c1ccc2c(Nc3ccc(N4CCOCC4)cc3)nc(N3CCOCC3)nc2c1 | 105 | 3 | -2 | 0 | 101 | . | . | .
N#CC1=C(N)NC(SCc2ccc(F)cc2)=C(C#N)C12CCCCC2 | 86 | -10 | -5 | 10 | 82*[inhibitor] | 112 | 10 | 103
COc1ccc(CNC(=O)Cn2nc(C(F)(F)F)c(Br)c2C)cc1 | 104 | 2 | 10 | -8 | 102 | . | . | .
O=C1CC(N2CCN(c3ccc(F)cc3)CC2)C(=O)N1c1ccc2c(c1)OCO2 (stereo unspecified) | 1.0*[inhibitor] | -84 | 4 | -9 | 2.0*[inhibitor] | 103 | 4 | 102
OCCCNc1cc(-c2ccnc(Nc3cccc(Cl)c3)n2)ccn1 | 105 | -4 | -8 | . | 86 | . | . | .
COc1ccc(C)cc1S(=O)(=O)N(C)CC(=O)NCc1ccccn1 | 97 | -1 | -4 | -9 | 101 | . | . | .
Cc1cc(Nc2cccc(F)c2)nc(NCc2ccccc2)n1 | 142* | 41 | 11 | 22 | 107 | 169 | 37 | 107
CCOC(=O)C1CSC2(CCC(c3ccccc3)CC2)N1 (stereo unspecified) | 136 | 9 | -4 | 2 | 146* | 99 | -2 | 98
Cc1cc(C(=O)NCC(C)(C)N2CCOCC2)c(C)o1 | . | . | -5 | . | . | . | . | .
Cc1cccn2c(=O)c(/C=C(\C#N)C(=O)NC3CCS(=O)(=O)C3)c(Oc3ccc(F)cc3)nc12 (stereo unspecified) | 107 | 6 | -8 | -29 | 104 | . | . | .
CCCn1c(-c2cccs2)nc2ccccc21 | 97 | 0 | -4 | -5 | 97 | . | . | .
Cc1nn(CC2CC2)c(=O)n1-c1ccc(F)cc1 | 115 | 3 | -6 | -2 | 129* | 100 | 0 | 100
CC(=O)c1c[nH]c(C(=O)NCc2cccc(C(F)(F)F)c2)c1 | 105 | 6 | 0 | -15 | 108 | . | . | .
Cc1cn(CCC(=O)Nc2ccccc2N2CCOCC2)c2ccccc12 | 84 | -18 | -6 | -26 | 89 | . | . | .
CN(C)c1cc[n+](CC(=O)c2ccc(Br)cc2)cc1 | 91 | -14 | 3 | 7 | 94 | . | . | .
C1=C(CCNc2ncnc3c2[nH]c2ccccc23)CCCC1 | 143* | 26 | 11 | 10 | 95 | 140 | 20 | 107
CCSC1=NCCN1S(=O)(=O)c1ccccc1 | 58 | -16 | -5 | -7 | 50*[inhibitor] | 103 | -2 | 106
COc1ccccc1CCNC(=O)CSc1ccc(-c2cccs2)nn1 | 99 | 8 | -7 | -26 | 61*[inhibitor] | 100 | -1 | 105
CN(C)C(CNC(=O)c1ccc(S(=O)(=O)N(C)C)cc1)Cc1ccccc1 (stereo unspecified) | 100 | 1 | -6 | 11 | 101 | . | . | .
Clc1ccc(CNc2nnnn2-c2ccccc2)c(Cl)c1 | 95 | -3 | -6 | -6 | 94 | . | . | .
